Screening results deposited in PubChem by National Center for Advancing Translational Sciences (NCATS).
The full list was thinned out, with hits kept by preference.
RE007 growth inh = qHTS Assay for Inhibitors of the HIV-1 protein Vpr | S. pombe RE007 Vpr strain, BacTiter-Glo ATP luminescence, 24 h | 360,000 tested, 0.21% active | Potency, µM (series often up to 92.2 µM), for the others: at the highest dose activity change, negative = less growth, most hits filed as inhibitors; active means well fitted falling curve with a large enough effect; inconclusive means small, poorly fitted or top-dose-only effect; inactive means no such curve, though single readings can be large or run the other way; further: potency means the concentration at half of the fitted maximal effect; on the % scale 0 is the no-effect control and ±100 the full control effect; nearly all actives have a fitted effect of over 50% in size
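Fission yeast strain RE007, carrying one chromosomally integrated HIV-1 vpr copy, was seeded at OD 0.01 in PMG+AL medium with 23 nL pinned compound. After 24 h at 30 °C and 99% humidity, viability was read by BacTiter-Glo luminescence.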
Shiga toxin inh = A qHTS for Small Molecule Inhibitors of Shiga Toxin | Vero cells, Shiga toxin protein synthesis inhibition reporter | inhibition, % at 38.7 µM | 290,000 tested, 9.2% active | AID 2315, 2010; in the data active means inhibition mostly above about 28%, no sharp cut-off; inactive means mostly below about 43%; further: 0% is about no effect
Tb PYK inh = qHTS of Trypanosoma Brucei Inhibitors. pyruvate kinase (Trypanosoma brucei), Q57TT1. TbPYK enzyme, Kinase-Glo Plus ATP luminescence, 45 min. Potency, µM (top dose mostly 76.8 µM), for inactives: at the highest dose activity, negative = inhibition, most hits filed as inhibitors. 410,000 tested, 0.12% active. AID 624173, 2012; further: potency means the concentration at half of the fitted maximal effect; on the % scale 0 is the no-effect control and ±100 the full control effect; nearly all actives have a fitted effect of over 50% in size
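Enzyme and substrate buffer are dispensed first and compound is pin-transferred. ADP at 130 uM final then starts the reaction, which runs 45 min at room temperature. Detection reagent is added for 10 min before luminescence is imaged.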
Giardia FBPA inh = qHTS Assay for Inhibitors of Fructose-1,6-bisphosphate Aldolase from Giardia Lamblia. A8B2U2. purified Giardia FBPA. Potency, µM (top dose mostly 59.6 µM), for inactives: at the top dose activity, negative = inhibition, usual class: inhibitors. 290,000 tested, 0.71% active. AID 2451, 2010; further: potency means the concentration at half of the fitted maximal effect; on the % scale 0 is the no-effect control and ±100 the full control effect; nearly all actives have a fitted effect of over 55% in size
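Giardia FBPA (40 nM reagent) was preincubated 10 min at RT with compound (up to 57.5 uM final), then substrate plus GAPDH/TPI/NAD/arsenate coupling system with diaphorase/resazurin was added; resorufin fluorescence (525/598 nm) was read after 20 min.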
LmPK inhibitor = qHTS Assay for Inhibitors of Leishmania Mexicana Pyruvate Kinase (LmPK); purified LmPK, Kinase-Glo ATP luminescence, 1 h; Potency, µM (series often up to 57.5 µM), for the others: top-dose activity change, negative = inhibition, hits mostly inhibitors; 290,000 tested, 0.37% active; AID 1721, 2009; further: potency means the concentration at half of the fitted maximal effect; on the % scale 0 is the no-effect control and ±100 the full control effect
Target sequence (Q27686 whole entry, looked up): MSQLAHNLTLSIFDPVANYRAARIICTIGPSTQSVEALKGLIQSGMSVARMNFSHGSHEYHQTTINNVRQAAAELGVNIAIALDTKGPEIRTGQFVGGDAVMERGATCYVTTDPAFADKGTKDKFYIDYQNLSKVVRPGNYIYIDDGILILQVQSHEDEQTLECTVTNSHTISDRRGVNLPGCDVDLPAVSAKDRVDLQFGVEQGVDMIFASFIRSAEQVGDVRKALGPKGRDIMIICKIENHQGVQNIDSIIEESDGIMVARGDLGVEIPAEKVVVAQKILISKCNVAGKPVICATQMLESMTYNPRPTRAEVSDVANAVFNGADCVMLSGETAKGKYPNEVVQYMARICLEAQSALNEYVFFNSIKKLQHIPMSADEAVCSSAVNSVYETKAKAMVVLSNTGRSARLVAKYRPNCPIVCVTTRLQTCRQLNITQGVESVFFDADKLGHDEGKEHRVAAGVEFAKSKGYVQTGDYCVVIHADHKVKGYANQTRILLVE
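0.1 nM LmPK, 0.5 mM PEP, 0.1 mM ADP; 50 mM imidazole pH 7.2, 7 mM MgCl2, 50 mM KCl; 1 h RT. Kinase-Glo luminescence readout, normalized to no-enzyme (full inhibition) and uninhibited wells.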
CHX counter = Cycloheximide Counterscreen for Small Molecule Inhibitors of Shiga Toxin; cell reporter, cycloheximide protein synthesis inhibition counterscreen; max response, %; 300,000 tested, 12% active; AID 2314, 2010; in the data active means max response mostly above about 13%, no sharp cut-off; inactive means mostly below about 14%; further: read at 38.3 µM for the half of the compounds with a filed dose; 0% is about no effect
The depositor's hits bear a star; u = inconclusive; x = no result shown; [ ] = dose if it differs, or a comment. Unless noted, the call rests on the fitted dose curve; in most records, active means well fitted curve in the direction sought with a large enough effect; inconclusive means small, poorly fitted or top-dose-only effect, or another doubt; inactive means no such curve, though single readings can be large; an effect the other way counts as inactive or inconclusive.

SMILES	RE007 growth inh	Shiga toxin inh	Tb PYK inh	Giardia FBPA inh	LmPK inhibitor	CHX counter
O=C(COC(=O)c1ccc(Cl)cc1O)NC(=O)C1CCCCC1	-6%	-19	-1%	-1%	0%	-1
CCC(=O)Nc1cccc(C(=O)/C=C/c2cccs2)c1	-15%	85*	-4%	4%	-3%	37*
COc1cccc(/C=N/NC(=O)NC2CCCCC2)c1O	6%	52*	-7%	1%	-2%	34*
COc1ccc(CC(=O)Nc2ccc3nc(SC)sc3c2)cc1OC	12%	42	4%	0%	2%	-2
N#Cc1cnn(-c2cccc(Cl)c2)c1-n1cccc1	7%	-1	0%	6%	3%	1
CSc1nnc(-c2ccc(NC(N)=S)cc2)o1	11%	22	-17%	-5%	-7%	14*
c1ccc(CCNc2nc(-c3ccncc3)cs2)cc1	-2%	52	1%	2%	-8%	29*
O=C(NCc1ccccn1)Nc1cc(Cl)ccc1Cl	12%	90*	1%	x	-8%	36
O=C(CC12CC3CC(CC(C3)C1)C2)NC(=S)Nc1ccc(CN2CCOCC2)cc1	-2%	-9	0%	4%	1%	-2
COc1cc(C(=O)NCCC(=O)NCc2cccs2)cc(OC)c1OC	-13%	x	1%	x	x	x
O=C(CNC(=O)c1cccs1)OCc1c(F)cccc1Cl	24%	103*	-4%	10%	-1%	48*
CCn1ncc(/C=N\NC(=O)c2csc3ccccc23)c1C	0%	53*	1%	1%	-2%	12
C/C(=N/NC(=O)COc1cc(C)ccc1C(C)C)C(=O)O	12%	21	4%	u	0%	-2
O=C(Nc1ccccc1)c1nc[nH]c1C(=O)O	x	x	-2%	x	x	x
CCOc1ccc(C(=O)N/N=C/c2ccccc2[N+](=O)[O-])cc1	-2%	102*	-1%	0%	-5%	73*
CCC(=O)Nc1ccc(NC(=O)CSc2nnnn2-c2ccc3c(c2)OCCO3)cc1	-1%	2	3%	4%	-1%	-2
COc1ccc(CC(=O)NNC(=O)COc2ccc(Br)cc2C)cc1OC	1%	14	-8%	4%	10%	-3
Fc1ccccc1/C=N/Nc1ncnc2ccccc12	-28%	52	4%	-12%	-2%	41*
Nc1c(Cl)ncnc1N/N=C/c1cccc(O)c1	-23%	50*	1%	-20%	-13%	26*
COC(=O)C1=C(O)/C(=C\c2ccc(CNC(=O)C(=O)Nc3ccc(C)cc3)o2)N=C1C	-13%	15	-1%	u	3%	11
COC(=O)c1cc(-c2c[nH]c3ccccc23)n[nH]1	19%	16	1%	-1%	7%	10*
O=C(O)C(Cc1c[nH]c2ccccc12)N1C(=O)C2C3c4ccccc4C(c4ccccc43)[C@@H]2C1=O (stereo partly specified)	3%	-11	1%	-1%	3%	1
CCC(=O)Nc1nnc(Cc2ccccc2)s1	-2%	16	3%	7%	-9%	10
COc1ccc(C(=O)NC(=O)COC(=O)c2ccc3ncsc3c2)cc1	x	35*	x	u	1%	32*
CCOC(=O)n1c2ccccc2c(=O)n1CCO	-9%	x	-5%	x	x	x
SMILES	RE007 growth inh	Shiga toxin inh	Tb PYK inh	Giardia FBPA inh	LmPK inhibitor	CHX counter
C=CCOC(=O)N[C@@H](c1ccccc1)[C@@H](C)[N+](=O)[O-]	x	x	x	0%	x	x
COc1ccccc1C(=O)N/C(=C\c1cn(S(=O)(=O)N(C)C)c2ccccc12)C(=O)N1CCOCC1	9%	-6	0%	x	5%	-2
O=c1[nH]cc(CCCc2ccccc2)c(=O)[nH]1	11%	x	-6%	x	x	x
CN(C)S(=O)(=O)N1CCC(Oc2cccc(C(=O)NC3CCCCC3)c2)CC1	5%	24	-28%	x	-1%	28
CC1(c2ccncc2)Nc2ccccc2-c2nc3ccccc3n21 (stereo unspecified)	6%	29	-3%	-13%	-5%	16*
S=C(NCC1CCCO1)Nc1cccc(Cl)c1 (stereo unspecified)	-1%	15	0%	0%	0%	4
CC[C@@H](C)C(N)C(=O)O (stereo partly specified)	x	5	0%	-2%	x	-3
CN(C(=O)c1cc(COc2ccc(F)cc2Cl)on1)C1CCCc2ccccc21 (stereo unspecified)	-7%	6	-2%	x	-3%	1
O=C(CCCN1C(=O)/C(=C\c2ccccc2)SC1=S)Nc1ccc(O)cc1	5%	3	4%	-2%	-4%	26*
COc1ccc(C(CNC(=O)C2COc3ccccc3O2)N2CCCC2)cc1 (stereo unspecified)	2%	x	0%	x	x	x
CCOC(=O)Cn1cnc(-c2ccc([N+](=O)[O-])cc2)c1	-10%	75*	3%	1%	-3%	43*
O=C(NCCO)c1ccc(CSc2nc3ccccc3[nH]2)cc1	2%	19	-4%	0%	-5%	17*
O=C(Oc1c(Br)cc(Br)c2cccnc12)N1CCCCC1	-6%	24	4%	2%	-6%	32*
O=C(c1cc(-c2ccc(Cl)cc2Cl)on1)N1CCOCC1	14%	59	5%	6%	-16%	25*
Cc1cc(NCc2ccccc2)nc(-c2ccccc2O)n1	-5%	25	0%	0%	1%	29
CCc1ccc(NC(=O)Cn2c(-c3cncs3)nc3ccccc32)cc1	x	x	-1%	x	x	x
CC(C)(C)C(=O)Nc1ccc(-c2cnco2)cc1	-7%	64*	2%	-1%	-6%	21*
O=c1[nH]c(SCC2CCCCO2)nc2ccccc12 (stereo unspecified)	-13%	81*	-12%	-7%	2%	24*
CCN(CC)c1ncnc2c1[nH]c1ccccc12	-10%	-22	-3%	-6%	-1%	-3
C=CCOc1ccc2c(OC)c3ccoc3nc2c1OC	-28%	39*	0%	2%	2%	26*
CC(=NNC(=S)N1CCN(c2ccccn2)CC1)c1nccs1	35µM*	x	u	x	x	x
CC(=O)c1cccc(NC(=O)NC(C)c2ccc3c(c2)OCO3)c1 (stereo unspecified)	4%	22	1%	0%	-7%	-2
Cc1ccc(OCCNC(=O)CCc2ccccc2)cc1C	4%	x	2%	x	x	x
O=C(Nc1nnc([C@@H]2C[C@H](O)[C@@H](CO)O2)s1)Nc1ccccc1C(F)(F)F	7%[18.4 µM]	x	-4%	x	x	x
COc1ccc(OC)c(NC(=O)C(C)n2nc(C)c3c(C)n(-c4ccccc4)nc3c2=O)c1 (stereo unspecified)	x	x	-16%	x	x	x
